Shown are actives, neighbours in structure and some others; about 21% of the full set was active somewhere.
Pf growth 48h: P. falciparum growth inhibition at 48 hours (one generation); P. falciparum luciferase growth in erythrocytes, 48 h; Potency, µM (doses to about 28.7 µM), usual class: inhibitors; 5.9% of 310,000 active; AID 504832
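Luciferase-expressing P. falciparum in infected erythrocytes (2% hematocrit, 0.1% parasitemia final) in RPMI 1640/0.5% Albumax were exposed to compound for 48 hours at 37 C, 5% CO2; growth read as luminescence.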
Pf growth 96h: P. falciparum growth inhibition at 96 hours | Potency, µM (highest dose often 28.7 µM), most hits filed as inhibitors | P. falciparum luciferase reporter growth, 96 h | AID 504834 | 6.9% of 320,000 active
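P. falciparum expressing integrated firefly luciferase, in erythrocytes at 2% hematocrit, 0.05% parasitemia, incubated with compounds 96 h at 37 C, 5% CO2. Growth inhibition read as loss of luminescence; two-generation exposure targets delayed-death apicoplast inhibitors.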
CHX counter: counter-screen for Shiga toxin inhibitors: cycloheximide protein synthesis inhibition | cell reporter, cycloheximide protein synthesis inhibition counterscreen | max response, % | 12% of 300,000 active | AID 2314; in the data active = max response mostly above about 13%, no sharp cut-off; inactive = mostly below about 14%; also: read at 38.3 µM for the half of the compounds with a filed dose
Shiga inhibitor: Shiga toxin inhibition. AID 2315. Vero cells, Shiga toxin protein synthesis inhibition reporter. inhibition, % at 38.7 µM. 9.2% of 290,000 active; in the data active = inhibition mostly above about 28%, no sharp cut-off; inactive = mostly below about 43%
Of the large screens only hits and unclear results are named; the others gave an inactive call. Unless noted, calls follow the shape of the dose curve; as a rule, active = well fitted inhibition curve with a large enough effect; inconclusive = small, poorly fitted or top-dose-only effect, or another doubt; inactive = no such curve, though single readings can be large or run the other way.

COc1ccccc1NS(=O)(=O)c1cc(NC(=O)c2cccc(S(=O)(=O)N(C)C)c2)ccc1N1CCOCC1	Pf growth 48h 2.33µM, Pf growth 96h 1.47µM (no result: CHX counter, Shiga inhibitor)
CCn1c2c(c(=N)c3ccccc31)CCC2	Pf growth 48h inconclusive, Pf growth 96h inconclusive
CC1(C)Cc2c(c(N3CCOCC3)nc3sc(C(=O)Nc4ccc(Cl)cc4)c(N)c23)CO1	Pf growth 48h inconclusive, Pf growth 96h inconclusive
Cc1ccc(OCCCn2ccnc2)c([N+](=O)[O-])c1	Pf growth 96h 6.6µM
Brc1ccc(-c2nc(-c3cccnc3)no2)o1	Pf growth 96h inconclusive, CHX counter 69, Shiga inhibitor 111
Cc1ccc(C)c(NC(=O)CCC(=O)NNS(=O)(=O)c2ccc(Cl)cc2)c1	none (no result: CHX counter, Shiga inhibitor)
CCCCCCCCCn1c2c(c(=N)c3c1CCC3)CCC2	Pf growth 48h 0.294µM, Pf growth 96h 0.131µM
O=C(CCC(=O)Nc1ccccc1)NNC(=O)COc1ccccc1	none
Cc1ccc(C(=O)OCc2nnc(-c3ccccc3)o2)o1	CHX counter 25 (no result: Pf growth 96h)
CN(C)c1ccc(NC(=O)C[n+]2ccccc2)cc1	none
CC1CC(C)CN(C(=O)c2ccc3c(c2)N(Cc2ccccc2)CCS3)C1 (stereo not given)	Pf growth 96h inconclusive (no result: Pf growth 48h)
CC(C)NC(=O)c1ccc(CN2CCC(Cc3ccccc3)CC2)cc1	Pf growth 48h inconclusive, Pf growth 96h inconclusive
COc1ccccc1C(=O)NC(=S)Nc1cccnc1Cl	CHX counter 18
CC(C)n1c(N2CCN(C(=O)Nc3ccc(Cl)cc3)CC2)nc2ccccc21	Pf growth 48h inconclusive, Shiga inhibitor 34
CCOC(=O)[C@H]1[C@H]2COc3ccc(Br)cc3[C@@H]2N2C(=O)c3cc(OC)c(OC)cc3NC(=O)[C@@]12C	Pf growth 48h 9.3µM, Pf growth 96h inconclusive (no result: CHX counter, Shiga inhibitor)
O=C(O)c1cccc(Nc2ncnc3sccc23)c1	CHX counter 25
CCOC(=O)c1cc2c(=O)n3cccc(C)c3nc2n(Cc2ccccc2Cl)c1=N	none (no result: Pf growth 96h)
COc1ccc(NC(=O)C2CCN(S(=O)(=O)c3ccc(C)cc3)CC2)cc1OC	Pf growth 96h 5.2µM
COc1ccccc1NC(=S)N1CCCCCC1	none
CCOC(=O)C1(Cc2ccc(OC)cc2)CCN(S(C)(=O)=O)CC1	CHX counter 47, Shiga inhibitor 50
COc1ccc(C)cc1CN1C(=O)c2ccccc2C1=O	none
N/C(=N\OC(=O)CSc1ccccc1)c1ccc([N+](=O)[O-])cc1	CHX counter 46, Shiga inhibitor 67
O=C(COC(=O)c1ccccc1F)c1ccc(-n2nncc2-c2ccco2)cc1	Pf growth 96h inconclusive, CHX counter 21 (no result: Pf growth 48h)
O=C(NC1CCCC1)c1ccc(CS(=O)(=O)Cc2ccccc2Cl)o1	Pf growth 48h inconclusive
O=C(Nc1ccc(NC(=O)c2ccccn2)cc1)C(=O)Nc1ccc2c(c1)OCCO2	Pf growth 96h inconclusive
O=C(Nc1nnc(C2CCCCC2)s1)c1ccco1	Pf growth 96h inconclusive, CHX counter 34, Shiga inhibitor 80
COc1cc2[nH]c(=O)n(CCC(=O)N3CCN(Cc4ccc5c(c4)OCO5)CC3)c(=O)c2cc1OC	none
CCCNC(=O)c1nn2c(C(F)(F)F)cc(-c3ccccc3)nc2c1Cl	Pf growth 48h inconclusive
CC(=O)c1cccc(NC(=O)NCCc2c[nH]c3ccccc23)c1	CHX counter 12
COc1cc(Cl)ccc1OCc1cc(C(=O)N(C)CC2CCCCO2)no1 (stereo not given)	Pf growth 96h inconclusive, CHX counter 40, Shiga inhibitor 88
O=C(CNC(=O)C12CC3CC(CC(C3)C1)C2)N1CCN(S(=O)(=O)/C=C/c2ccccc2)CC1	Pf growth 48h inconclusive, Pf growth 96h 9.3µM
COC(=O)N/N=C/c1sc(N2CCCCC2)nc1-c1cccs1	Pf growth 48h inconclusive, Pf growth 96h inconclusive
COc1ccc(C(=O)CSc2nnc3n2CCCN3C(=O)Nc2ccccc2)cc1	Pf growth 96h inconclusive
COc1ccc(N(CC(=O)NCCSCc2ccco2)S(=O)(=O)c2ccccc2)cc1OC	Pf growth 96h 11.7µM
O=C(COC(=O)c1n[nH]c2ccccc12)Nc1ccc(S(=O)(=O)N2CCCC2)cc1	none
CCOc1ccc(NC(=O)c2ccc3c(c2)CCN3S(C)(=O)=O)cc1	Pf growth 48h inconclusive
Cc1cccc(CCNS(=O)(=O)c2cc3c(cc2C)NC(=O)CO3)c1	Pf growth 96h 9.3µM
CC(Nc1cccnc1)=C(C#N)C#N	none
Cc1cc2nc(C)n(CCCNC(=O)Nc3ccc(F)cc3)c2cc1C	Pf growth 48h 12µM (no result: Pf growth 96h)
c1ccc(-c2cc3c(-n4cccc4)ncnc3o2)cc1	CHX counter 68.9, Shiga inhibitor 101.9
Brc1ccc2[nH]c3c(NCc4ccccn4)ncnc3c2c1	Pf growth 48h inconclusive, Pf growth 96h inconclusive
COc1ccc(CCN2C(=S)N(C)C(=O)C2CC(=O)Nc2ccc(F)cc2)cc1 (stereo not given)	Pf growth 48h inconclusive, Pf growth 96h 13µM
COc1ccc(S(=O)(=O)N2CCC3(CC2)OCCN3S(=O)(=O)c2ccc(OC)cc2)cc1	Pf growth 48h inconclusive, Pf growth 96h 9.3µM (no result: CHX counter, Shiga inhibitor)
CCOC(=O)c1sc2nc(NC(=O)C(C)(C)C)sc2c1C	CHX counter 36, Shiga inhibitor 105 (no result: Pf growth 48h)
Cc1cc(C)nc(N2N=C(C(F)(F)F)CC2=O)n1	none
COc1ccc(C2=NOC(Cn3nc(C(=O)NCc4cccc(C(F)(F)F)c4)cc3-c3ccccc3)C2)cc1 (stereo not given)	Pf growth 48h 4.7µM, Pf growth 96h 4.7µM (no result: CHX counter, Shiga inhibitor)
Cc1cccc(C2=NC(C(F)(F)F)(C(F)(F)F)c3c(n(-c4ccc(F)cc4)c(=O)[nH]c3=O)N2)c1	Pf growth 48h 13.1µM, Pf growth 96h 11.7µM
COc1cccc(N=CC2=C(O)CC(C)(C)CC2=O)c1	CHX counter 12.9
Cn1nccc1C(=O)Nc1ccc2c(c1)OCCO2	Pf growth 96h inconclusive, CHX counter 43, Shiga inhibitor 96
CCc1nn(CC(=O)N2CCCCCC2)c(=O)c2cc3ccccc3n12	none
CCN(CC)CC(=O)Nc1ccc(Oc2ccc(NC(=O)CN(CC)CC)cc2)cc1	Pf growth 48h inconclusive
COc1ccccc1CCNC(=O)C(=O)NCC1OCCN1S(=O)(=O)c1ccc([N+](=O)[O-])cc1 (stereo not given)	Pf growth 48h inconclusive, Pf growth 96h inconclusive
N/C(=N\O)c1ccc([N+](=O)[O-])s1	Pf growth 48h inconclusive, Pf growth 96h inconclusive
CC(C)N(C(=O)CSc1nnc(CSc2ncccn2)n1C)C(C)C	Pf growth 96h inconclusive
CC(=O)Nc1ccc(S(=O)(=O)NCCc2ccc(S(N)(=O)=O)cc2)cc1	Pf growth 96h 10µM (no result: Pf growth 48h)
CC(C)(O)C#Cc1ccc(C(=O)N2CCN(c3ccc(Cl)cc3)CC2)cc1	Pf growth 96h 6.6µM
CCOC(=O)C1=NOC(COc2ccccc2C=O)C1 (stereo not given)	Pf growth 48h inconclusive, Pf growth 96h inconclusive
COc1ccc(Oc2c(-c3ccc(O)cc3O)n[nH]c2C)cc1	none
NC(=O)c1ccc(NC(=O)Cc2csc(-c3ccccc3)n2)cc1	none
COC(=O)c1cc(S(=O)(=O)NCC2CCN(CCc3cccs3)CC2)c[nH]1	Pf growth 96h inconclusive
CN1C(=O)C(C)(C)c2cc(S(=O)(=O)N3CCN(c4ccccc4)CC3)ccc21	Pf growth 48h inconclusive, Pf growth 96h inconclusive
Cc1ccc(C(=O)Nc2nnc(-c3ccncc3)o2)cc1	CHX counter 9.8
CCOc1ccc(CC(=O)C2=C(N3CCOCC3)CC(C)(C)CC2=O)cc1OCC	Pf growth 96h 6.57µM

Source: PubChem
